Assay outcomes from PubChem BioAssay.
TDP1 cell CPT = growth inhibition of DT40 Tdp1-/-;hTDP1 cells with camptothecin (screen for TDP1 inhibitors) | chicken DT40 Tdp1-/-;hTDP1 cells + 20 nM CPT, ATP luminescence, 48 h | Potency, µM (doses to about 46.2 µM), inactives show at the top dose activity change, negative = growth inhibition, hits mostly inhibitors | 420,000 compounds, 12% hits; also: potency is read from the fitted curve at half-maximal effect; nearly all actives have a fitted effect of over 55% in size
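Cell growth measured by CellTiter-Glo luminescence after a minimum 48 h, 37 C compound exposure with 20 nM CPT in Tdp1-knockout DT40 cells stably expressing hTDP1, seeded 400/well; qHTS titration format.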
TDP1 inh = blocks human tyrosyl-DNA phosphodiesterase 1 | 350,000 compounds, 0.28% hits | Q9NUW8 | AID 485290 | Potency, µM (top dose mostly 130 µM), for inactives: at the highest dose activity change, negative = inhibition, usual class: inhibitors | recombinant TDP1, AlphaScreen DNA substrate cleavage; also: potency is read from the fitted curve at half-maximal effect; nearly all actives have a fitted effect of over 40% in size
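Recombinant human Tdp1 (E. coli-expressed, 1 nM final) preincubated with compounds 15 min at room temperature, then 5'-biotin/3'-phosphotyrosine-FITC DNA substrate (15 nM final) added for 5 min. AlphaScreen beads (10 ug/ml final) added 10 min; cleavage lowers signal.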
IL-1B inflam inh = blocks inflammasome-driven IL-1 beta release. activity change, % at 57.5 µM. THP-1 LPS/ATP IL-1B secretion, AlphaLISA, 16 h; active compounds read low. 360,000 compounds, 4.7% hits. AID 743279; in the data active = activity change below about -50%; inconclusive = mostly about -30% to -49%
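THP-1 cells pretreated 1 hr with compounds (up to 57.5 uM final), then stimulated with LPS (250 ng/mL final) plus ATP (1.25 mM final); secreted IL-1B measured by AlphaLISA after 16 hr, decreased signal indicating inhibition.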
Six1-Eya2 inh = Six1/Eya2 interaction inhibition. Q15475+O00167. AlphaScreen GST-Six1/His-Eya2 binding, biochemical; active compounds read low. activity change, % (concentration not given with the values). 360,000 compounds, 0.56% hits. AID 651725; in the data active = activity change below about -65%; inconclusive = mostly about -30% to -63%
Target sequence (O00167 whole entry, looked up): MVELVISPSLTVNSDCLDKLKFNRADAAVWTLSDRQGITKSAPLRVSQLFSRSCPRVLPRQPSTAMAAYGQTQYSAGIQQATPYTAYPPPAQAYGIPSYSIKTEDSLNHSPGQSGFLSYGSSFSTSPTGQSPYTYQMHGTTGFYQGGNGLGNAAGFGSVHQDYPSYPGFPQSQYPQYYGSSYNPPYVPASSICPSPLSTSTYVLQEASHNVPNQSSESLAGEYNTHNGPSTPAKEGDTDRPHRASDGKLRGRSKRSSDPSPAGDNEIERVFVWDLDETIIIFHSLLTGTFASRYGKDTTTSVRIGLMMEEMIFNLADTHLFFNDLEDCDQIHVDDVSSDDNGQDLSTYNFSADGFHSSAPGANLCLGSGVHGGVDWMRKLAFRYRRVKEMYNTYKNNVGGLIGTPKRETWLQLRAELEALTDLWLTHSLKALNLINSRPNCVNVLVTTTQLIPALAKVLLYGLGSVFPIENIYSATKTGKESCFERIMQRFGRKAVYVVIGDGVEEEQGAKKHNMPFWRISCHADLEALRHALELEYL
Target sequence (Q15475 whole entry, looked up): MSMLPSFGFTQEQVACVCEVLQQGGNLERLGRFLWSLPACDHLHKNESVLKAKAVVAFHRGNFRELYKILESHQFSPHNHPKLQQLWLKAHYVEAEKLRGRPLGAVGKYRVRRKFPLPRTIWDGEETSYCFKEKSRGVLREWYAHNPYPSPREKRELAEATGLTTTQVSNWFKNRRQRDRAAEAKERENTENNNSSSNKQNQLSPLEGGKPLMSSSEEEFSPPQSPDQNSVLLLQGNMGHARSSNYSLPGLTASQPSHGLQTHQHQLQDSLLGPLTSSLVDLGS
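AlphaScreen luminescence read after one hour at 37 °C in darkness. Pin-transferred compounds met GST-Six1 and His-Eya2 protein (5X stock 250 nM/500 nM) plus glutathione donor and Ni-chelate acceptor beads (5X, 50 ug/mL).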
CtBP-E1A inh = blocks the CtBP interaction with E1A; 340,000 compounds, 0.49% hits; AID 651724; activity change, % (test concentration not listed); AlphaScreen GST-E1A/His-CtBP binding, 1536-well; active compounds read low; in the data active = activity change below about -65%; inconclusive = mostly about -30% to -63%
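Homogeneous bead-based format: GST-tagged E1A captured on glutathione donor beads, His-tagged CtBP on nickel acceptor beads; compounds precede bead addition by 2 h at 37 °C.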
DT40 TDP1 no CPT = qHTS for Inhibitors of human tyrosyl-DNA phosphodiesterase 1 (TDP1): qHTS in cells in absence of CPT; Potency, µM (series often up to 46.2 µM), for the others: top-dose activity change, negative = growth inhibition, usual class: inhibitors; AID 686978, 2013; DT40 Tdp1-/- hTDP1 cells, no CPT, ATP luminescence, 48 h; 420,000 compounds, 15% hits; also: potency is read from the fitted curve at half-maximal effect; nearly all actives have a fitted effect of over 55% in size
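Stably hTDP1-transfected Tdp1-null chicken DT40 cells were treated with library compounds minus camptothecin and grown for at least 48 hr at 37 °C, after which cellular ATP was quantified by luminescence.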
* = called active by the depositor. Rows were chosen to be rich in hits. Some 18% of all compounds tested hit in one or more screens of this group. Unless noted, calls follow the shape of the dose curve; as a rule, active = well fitted curve in the direction sought with a large enough effect; inconclusive = small, poorly fitted or top-dose-only effect, or another doubt; inactive = no such curve, though single readings can be large; an effect the other way counts as inactive or inconclusive. % is scaled to controls: 0 for no effect and ±100 for the full control effect.

Results for COc1ccc(NC(=O)c2c(C)oc3ccc(O)c(CN4CCCCCC4)c23)cc1 ?
TDP1 cell CPT: 21µM*; TDP1 inh: 4%; DT40 TDP1 no CPT: 23µM*

What do the screens show for `COc1cccc(CNC(=O)CCC2CCCN(C(=O)c3ccc(C)nc3)C2)c1` (centres undefined)?
TDP1 cell CPT: -6%; TDP1 inh: 3%; IL-1B inflam inh: 1; Six1-Eya2 inh: 1; CtBP-E1A inh: 8; DT40 TDP1 no CPT: -2%

How did OCCN(CCO)c1ncnc2c1cnn2-c1ccc(F)cc1 do in these assays?
TDP1 cell CPT: 0%; TDP1 inh: 3%; DT40 TDP1 no CPT: -3%

What do the screens show for `O=C(Cn1c(=O)sc2ccccc21)Nc1ccccc1`?
TDP1 cell CPT: 26µM*; TDP1 inh: 2%; IL-1B inflam inh: -7; Six1-Eya2 inh: -20; CtBP-E1A inh: 1; DT40 TDP1 no CPT: 21µM*

What do the screens show for `O=c1c(-c2ccc(F)cc2)nc2cnc(N3CCOCC3)nc2n1C1CC1`?
TDP1 cell CPT: 3%; DT40 TDP1 no CPT: 16%

Results for COc1cccc(C(=O)NC2CC3CCCC(C2)N3CC(=O)Nc2ccccc2C(F)(F)F)c1 (centres undefined) ?
TDP1 cell CPT: inconclusive; IL-1B inflam inh: -16; Six1-Eya2 inh: -24; CtBP-E1A inh: -5; DT40 TDP1 no CPT: 16µM*

Results for CCc1nn2c(=O)cc(COC(=O)c3ccccc3NC(=O)COc3ccc(C)c(C)c3)nc2s1 ?
TDP1 cell CPT: 5.2µM*; TDP1 inh: -9%; DT40 TDP1 no CPT: 6.5µM*

Results for COc1ccc(/C(C)=N/OCC(=O)Nc2nc3ccccc3s2)cc1 ?
TDP1 cell CPT: -4%; TDP1 inh: 4%; IL-1B inflam inh: -1; Six1-Eya2 inh: 7; CtBP-E1A inh: -14; DT40 TDP1 no CPT: -24%

What do the screens show for `O=C(CSc1nnnn1C1CCCCC1)Nc1cccc(NC(=O)c2ccco2)c1`?
TDP1 cell CPT: 5.8µM*; TDP1 inh: 6%; IL-1B inflam inh: -23; Six1-Eya2 inh: -3; CtBP-E1A inh: -4; DT40 TDP1 no CPT: 4.1µM*

What do the screens show for `COCCn1c(SCC(=O)c2c(-c3ccccc3)n(C)c3ccccc23)nnc1-c1ccncc1`?
TDP1 cell CPT: inconclusive; TDP1 inh: 5%; IL-1B inflam inh: inconclusive; Six1-Eya2 inh: 1; CtBP-E1A inh: -6; DT40 TDP1 no CPT: inconclusive

What do the screens show for `O=C(N/N=C/c1cccc(Oc2ccccc2)c1)c1cccc(Br)c1`?
TDP1 cell CPT: inconclusive; TDP1 inh: -4%; IL-1B inflam inh: 6; Six1-Eya2 inh: 0; CtBP-E1A inh: 6; DT40 TDP1 no CPT: 21µM*

How did CCOC(=O)C1CCCN(C(=O)Cc2ccc(OC)c(OC)c2)C1 (centres undefined) do in these assays?
TDP1 cell CPT: -5%; TDP1 inh: 5%; IL-1B inflam inh: -14; Six1-Eya2 inh: -13; CtBP-E1A inh: -9; DT40 TDP1 no CPT: -7%

How did CC(C)CCNC(=S)Nc1ccccn1 do in these assays?
TDP1 cell CPT: inconclusive; TDP1 inh: 8%; IL-1B inflam inh: 7; Six1-Eya2 inh: -22; CtBP-E1A inh: -9; DT40 TDP1 no CPT: 23µM*

Results for Cc1ccc(NC(=O)Nc2ccc3c(c2)nc(C)n3C)cc1 ?
TDP1 cell CPT: -6%; TDP1 inh: 6%; IL-1B inflam inh: -22; Six1-Eya2 inh: -9; CtBP-E1A inh: -18; DT40 TDP1 no CPT: 1%

Results for CC(C)c1ccc(N=C2N=C(N)c3ccccc32)cc1 ?
TDP1 cell CPT: inconclusive; TDP1 inh: 0%; IL-1B inflam inh: -96*; Six1-Eya2 inh: -2; CtBP-E1A inh: -1; DT40 TDP1 no CPT: inconclusive

What do the screens show for `CN(C)C/C=C/C(O)(c1ccccc1)c1ccccc1`?
TDP1 cell CPT: 16%; TDP1 inh: -1%; IL-1B inflam inh: -20; Six1-Eya2 inh: 21; CtBP-E1A inh: 12; DT40 TDP1 no CPT: -1%

Results for COc1ccc(C(=O)CC(Nc2ccc([N+](=O)[O-])cc2)c2ccc(OC)cc2)cc1 (centres undefined) ?
TDP1 cell CPT: inconclusive; TDP1 inh: 8%; IL-1B inflam inh: -7; Six1-Eya2 inh: -20; CtBP-E1A inh: -20; DT40 TDP1 no CPT: 18µM*

Results for COCCn1c(SCC(=O)/C=C2\N(C)c3ccccc3C2(C)C)nnc1-c1ccncc1 ?
TDP1 cell CPT: 23µM*; TDP1 inh: 4%; IL-1B inflam inh: inconclusive; Six1-Eya2 inh: -2; CtBP-E1A inh: -22; DT40 TDP1 no CPT: 23µM*

What do the screens show for `COc1ccc(OCC(O)CNC(=O)c2ccccc2C(=O)O)cc1` (centres undefined)?
TDP1 cell CPT: 3%; TDP1 inh: -3%; IL-1B inflam inh: 15; Six1-Eya2 inh: 4; CtBP-E1A inh: 3; DT40 TDP1 no CPT: 3%

How did CC(C)(C)c1ccc(C(=O)N/C(=C\c2cccs2)C(=O)N2CCOCC2)cc1 do in these assays?
TDP1 cell CPT: -29%; TDP1 inh: 11%; IL-1B inflam inh: 6; Six1-Eya2 inh: 0; CtBP-E1A inh: 23; DT40 TDP1 no CPT: 21µM*

Results for CCOC(=O)CSC1=C(C#N)C(c2ccc(C)s2)CC(=O)N1 (centres undefined) ?
TDP1 cell CPT: 5.2µM*; TDP1 inh: -1%; IL-1B inflam inh: -18; Six1-Eya2 inh: 1; CtBP-E1A inh: 7; DT40 TDP1 no CPT: 3.3µM*

How did Nc1ccc2c(c1)COC2=O do in these assays?
TDP1 cell CPT: 7%; TDP1 inh: 0%; IL-1B inflam inh: -9; Six1-Eya2 inh: 1; CtBP-E1A inh: 8; DT40 TDP1 no CPT: -13%

Results for COCCN(C(=O)COC(=O)c1c(-c2ccccc2)noc1C)c1c(N)n(Cc2ccccc2)c(=O)[nH]c1=O ?
TDP1 cell CPT: -17%; TDP1 inh: 4%; IL-1B inflam inh: -12; Six1-Eya2 inh: 6; CtBP-E1A inh: 4; DT40 TDP1 no CPT: 3%
